# Assay results as given in publication PMC11006913.
# How the values were obtained:
# Assay in all cases: PBM; 200 nM protein, PBS
# Details in all cases: dsDNA, one strand shown
# [1] = biological target: HESX1 (Homo sapiens, UniProt Q9UBX0 95-180, R165K)
# [2] = biological target: HOXB4 (Homo sapiens, UniProt P17483 148-234)
# [3] = biological target: SHOX (Homo sapiens, UniProt O15266 103-189)
# [4] = biological target: HESX1 (Homo sapiens, UniProt Q9UBX0 95-180)
# [5] = biological target: HOXB4 (Homo sapiens, UniProt P17483 148-234, V174I)
# Sequence of HOXB4 (Homo sapiens, UniProt P17483 148-234, V174I) (P17483 148-234 V174I): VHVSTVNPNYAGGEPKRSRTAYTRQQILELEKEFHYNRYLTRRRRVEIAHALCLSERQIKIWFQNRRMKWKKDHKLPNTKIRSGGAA
# [6] = biological target: ALX1 (Homo sapiens, UniProt Q15699 118-204, L144V)
# Sequence of ALX1 (Homo sapiens, UniProt Q15699 118-204, L144V) (Q15699 118-204 L144V): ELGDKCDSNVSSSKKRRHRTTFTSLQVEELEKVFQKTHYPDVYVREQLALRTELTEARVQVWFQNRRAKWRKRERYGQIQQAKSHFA
# [7] = biological target: ALX3 (Homo sapiens, UniProt O95076 139-225, N203Q)
# Sequence of ALX3 (Homo sapiens, UniProt O95076 139-225, N203Q) (O95076 139-225 N203Q): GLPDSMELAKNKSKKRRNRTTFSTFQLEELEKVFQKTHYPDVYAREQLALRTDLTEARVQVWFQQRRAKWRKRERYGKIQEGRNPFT
# [8] = biological target: SHOX (Homo sapiens, UniProt O15266 103-189, R173C)
# Sequence of SHOX (Homo sapiens, UniProt O15266 103-189, R173C) (O15266 103-189 R173C): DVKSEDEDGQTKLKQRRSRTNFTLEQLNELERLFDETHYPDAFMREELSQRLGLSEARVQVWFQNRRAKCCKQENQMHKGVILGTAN
# [9] = biological target: ALX1 (Homo sapiens, UniProt Q15699 118-204, L144R)
# Sequence of ALX1 (Homo sapiens, UniProt Q15699 118-204, L144R) (Q15699 118-204 L144R): as the sequence (Q15699 118-204 L144V) above, with V27R counted along it
# [10] = biological target: ALX3 (Homo sapiens, UniProt O95076 139-225)
# Sequence of ALX3 (Homo sapiens, UniProt O95076 139-225) (O95076 139-225): as the sequence (O95076 139-225 N203Q) above, with Q65N counted along it
# [11] = biological target: PROP1 (Homo sapiens, UniProt O75360 56-141)
# Sequence of PROP1 (Homo sapiens, UniProt O75360 56-141) (O75360 56-141): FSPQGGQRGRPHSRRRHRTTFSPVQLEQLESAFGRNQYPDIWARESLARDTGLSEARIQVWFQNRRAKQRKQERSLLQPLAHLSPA
# [12] = biological target: HESX1 (Homo sapiens, UniProt Q9UBX0 95-180, R109Q)
# Sequence of HESX1 (Homo sapiens, UniProt Q9UBX0 95-180, R109Q) (Q9UBX0 95-180 R109Q): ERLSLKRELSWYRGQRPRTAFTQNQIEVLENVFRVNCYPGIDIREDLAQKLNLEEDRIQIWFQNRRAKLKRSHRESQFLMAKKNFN
# [13] = biological target: PROP1 (Homo sapiens, UniProt O75360 56-141, R99H)
# Sequence of PROP1 (Homo sapiens, UniProt O75360 56-141, R99H) (O75360 56-141 R99H): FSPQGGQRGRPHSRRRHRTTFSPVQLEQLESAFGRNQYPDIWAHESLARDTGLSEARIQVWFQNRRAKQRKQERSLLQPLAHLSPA
# [14] = biological target: ALX3 (Homo sapiens, UniProt O95076 139-225, L168Q)
# Sequence of ALX3 (Homo sapiens, UniProt O95076 139-225, L168Q) (O95076 139-225 L168Q): as the sequence (O95076 139-225 N203Q) above, with L30Q, Q65N counted along it
# [15] = biological target: HESX1 (Homo sapiens, UniProt Q9UBX0 95-180, P111T)
# Sequence of HESX1 (Homo sapiens, UniProt Q9UBX0 95-180, P111T) (Q9UBX0 95-180 P111T): as the sequence (Q9UBX0 95-180 R109Q) above, with Q15R, P17T counted along it
# [16] = biological target: ALX3 (Homo sapiens, UniProt O95076 139-225, L168V)
# Sequence of ALX3 (Homo sapiens, UniProt O95076 139-225, L168V) (O95076 139-225 L168V): as the sequence (O95076 139-225 N203Q) above, with L30V, Q65N counted along it
# [17] = biological target: PROP1 (Homo sapiens, UniProt O75360 56-141, F88S)
# Sequence of PROP1 (Homo sapiens, UniProt O75360 56-141, F88S) (O75360 56-141 F88S): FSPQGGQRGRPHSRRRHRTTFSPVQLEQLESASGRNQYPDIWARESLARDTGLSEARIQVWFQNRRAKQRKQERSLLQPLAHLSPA
# [18] = biological target: HESX1 (Homo sapiens, UniProt Q9UBX0 95-180, F115L)
# Sequence of HESX1 (Homo sapiens, UniProt Q9UBX0 95-180, F115L) (Q9UBX0 95-180 F115L): as the sequence (Q9UBX0 95-180 R109Q) above, with Q15R, F21L counted along it
# [19] = biological target: ALX1 (Homo sapiens, UniProt Q15699 118-204)
# Sequence of ALX1 (Homo sapiens, UniProt Q15699 118-204) (Q15699 118-204): as the sequence (Q15699 118-204 L144V) above, with V27L counted along it
# [20] = biological target: ALX3 (Homo sapiens, UniProt O95076 139-225, N203S)
# Sequence of ALX3 (Homo sapiens, UniProt O95076 139-225, N203S) (O95076 139-225 N203S): as the sequence (O95076 139-225 N203Q) above, with Q65S counted along it
# Sequence of HESX1 (Homo sapiens, UniProt Q9UBX0 95-180) (Q9UBX0 95-180): as the sequence (Q9UBX0 95-180 R109Q) above, with Q15R counted along it
# Sequence of HOXB4 (Homo sapiens, UniProt P17483 148-234) (P17483 148-234): as the sequence (P17483 148-234 V174I) above, with I27V counted along it
# Sequence of SHOX (Homo sapiens, UniProt O15266 103-189) (O15266 103-189): as the sequence (O15266 103-189 R173C) above, with C71R counted along it
# Sequence of HESX1 (Homo sapiens, UniProt Q9UBX0 95-180, R165K) (Q9UBX0 95-180 R165K): as the sequence (Q9UBX0 95-180 R109Q) above, with Q15R, R71K counted along it
Sequence,binding signal [1],binding signal [2],binding signal [3],binding signal [4],binding signal [5],binding signal [6],binding signal [7],binding signal [8],binding signal [9],binding signal [10],binding signal [11],binding signal [12],binding signal [13],binding signal [14],binding signal [15],binding signal [16],binding signal [17],binding signal [18],binding signal [19],binding signal [20]
GTCAATTA,"13.1 upbm affinity estimate (log intensity, higher = more binding, comparable within an allelic series)","13.3 upbm affinity estimate (log intensity, higher = more binding, comparable within an allelic series)","12.4 upbm affinity estimate (log intensity, higher = more binding, comparable within an allelic series)","13.1 upbm affinity estimate (log intensity, higher = more binding, comparable within an allelic series)","13.9 upbm affinity estimate (log intensity, higher = more binding, comparable within an allelic series)","11.8 upbm affinity estimate (log intensity, higher = more binding, comparable within an allelic series)","8.23 upbm affinity estimate (log intensity, higher = more binding, comparable within an allelic series)","9.5 upbm affinity estimate (log intensity, higher = more binding, comparable within an allelic series)","11.4 upbm affinity estimate (log intensity, higher = more binding, comparable within an allelic series)","12.5 upbm affinity estimate (log intensity, higher = more binding, comparable within an allelic series)","11.4 upbm affinity estimate (log intensity, higher = more binding, comparable within an allelic series)","9.32 upbm affinity estimate (log intensity, higher = more binding, comparable within an allelic series)","11.8 upbm affinity estimate (log intensity, higher = more binding, comparable within an allelic series)","10.7 upbm affinity estimate (log intensity, higher = more binding, comparable within an allelic series)","11.6 upbm affinity estimate (log intensity, higher = more binding, comparable within an allelic series)","10.1 upbm affinity estimate (log intensity, higher = more binding, comparable within an allelic series)","7.62 upbm affinity estimate (log intensity, higher = more binding, comparable within an allelic series)","7.69 upbm affinity estimate (log intensity, higher = more binding, comparable within an allelic series)","12.4 upbm affinity estimate (log intensity, higher = more binding, comparable within an allelic series)","8.41 upbm affinity estimate (log intensity, higher = more binding, comparable within an allelic series)"
CAATTACC,"12.7 upbm affinity estimate (log intensity, higher = more binding, comparable within an allelic series)","13 upbm affinity estimate (log intensity, higher = more binding, comparable within an allelic series)","11.8 upbm affinity estimate (log intensity, higher = more binding, comparable within an allelic series)","12.6 upbm affinity estimate (log intensity, higher = more binding, comparable within an allelic series)","13.7 upbm affinity estimate (log intensity, higher = more binding, comparable within an allelic series)","11.6 upbm affinity estimate (log intensity, higher = more binding, comparable within an allelic series)","8.27 upbm affinity estimate (log intensity, higher = more binding, comparable within an allelic series)","9.24 upbm affinity estimate (log intensity, higher = more binding, comparable within an allelic series)","11.3 upbm affinity estimate (log intensity, higher = more binding, comparable within an allelic series)","12.4 upbm affinity estimate (log intensity, higher = more binding, comparable within an allelic series)","11.3 upbm affinity estimate (log intensity, higher = more binding, comparable within an allelic series)","8.97 upbm affinity estimate (log intensity, higher = more binding, comparable within an allelic series)","11.5 upbm affinity estimate (log intensity, higher = more binding, comparable within an allelic series)","10.3 upbm affinity estimate (log intensity, higher = more binding, comparable within an allelic series)","10.9 upbm affinity estimate (log intensity, higher = more binding, comparable within an allelic series)","9.72 upbm affinity estimate (log intensity, higher = more binding, comparable within an allelic series)","7.4 upbm affinity estimate (log intensity, higher = more binding, comparable within an allelic series)","7.62 upbm affinity estimate (log intensity, higher = more binding, comparable within an allelic series)","12.4 upbm affinity estimate (log intensity, higher = more binding, comparable within an allelic series)","8.36 upbm affinity estimate (log intensity, higher = more binding, comparable within an allelic series)"
ATAATTAG,"13.4 upbm affinity estimate (log intensity, higher = more binding, comparable within an allelic series)","13.6 upbm affinity estimate (log intensity, higher = more binding, comparable within an allelic series)","13 upbm affinity estimate (log intensity, higher = more binding, comparable within an allelic series)","13.4 upbm affinity estimate (log intensity, higher = more binding, comparable within an allelic series)","14.3 upbm affinity estimate (log intensity, higher = more binding, comparable within an allelic series)","12.3 upbm affinity estimate (log intensity, higher = more binding, comparable within an allelic series)","8.56 upbm affinity estimate (log intensity, higher = more binding, comparable within an allelic series)","10.3 upbm affinity estimate (log intensity, higher = more binding, comparable within an allelic series)","11.9 upbm affinity estimate (log intensity, higher = more binding, comparable within an allelic series)","12.9 upbm affinity estimate (log intensity, higher = more binding, comparable within an allelic series)","12.1 upbm affinity estimate (log intensity, higher = more binding, comparable within an allelic series)","9.82 upbm affinity estimate (log intensity, higher = more binding, comparable within an allelic series)","12.1 upbm affinity estimate (log intensity, higher = more binding, comparable within an allelic series)","11.2 upbm affinity estimate (log intensity, higher = more binding, comparable within an allelic series)","12 upbm affinity estimate (log intensity, higher = more binding, comparable within an allelic series)","10.8 upbm affinity estimate (log intensity, higher = more binding, comparable within an allelic series)","7.99 upbm affinity estimate (log intensity, higher = more binding, comparable within an allelic series)","8.28 upbm affinity estimate (log intensity, higher = more binding, comparable within an allelic series)","12.9 upbm affinity estimate (log intensity, higher = more binding, comparable within an allelic series)","8.75 upbm affinity estimate (log intensity, higher = more binding, comparable within an allelic series)"
AGCAATTA,"12.6 upbm affinity estimate (log intensity, higher = more binding, comparable within an allelic series)","13 upbm affinity estimate (log intensity, higher = more binding, comparable within an allelic series)","11.9 upbm affinity estimate (log intensity, higher = more binding, comparable within an allelic series)","12.7 upbm affinity estimate (log intensity, higher = more binding, comparable within an allelic series)","13.7 upbm affinity estimate (log intensity, higher = more binding, comparable within an allelic series)","11.6 upbm affinity estimate (log intensity, higher = more binding, comparable within an allelic series)","8.32 upbm affinity estimate (log intensity, higher = more binding, comparable within an allelic series)","9.41 upbm affinity estimate (log intensity, higher = more binding, comparable within an allelic series)","11.3 upbm affinity estimate (log intensity, higher = more binding, comparable within an allelic series)","12.4 upbm affinity estimate (log intensity, higher = more binding, comparable within an allelic series)","11.4 upbm affinity estimate (log intensity, higher = more binding, comparable within an allelic series)","9.19 upbm affinity estimate (log intensity, higher = more binding, comparable within an allelic series)","11.4 upbm affinity estimate (log intensity, higher = more binding, comparable within an allelic series)","10.5 upbm affinity estimate (log intensity, higher = more binding, comparable within an allelic series)","11.1 upbm affinity estimate (log intensity, higher = more binding, comparable within an allelic series)","9.97 upbm affinity estimate (log intensity, higher = more binding, comparable within an allelic series)","7.59 upbm affinity estimate (log intensity, higher = more binding, comparable within an allelic series)","7.88 upbm affinity estimate (log intensity, higher = more binding, comparable within an allelic series)","12.2 upbm affinity estimate (log intensity, higher = more binding, comparable within an allelic series)","8.41 upbm affinity estimate (log intensity, higher = more binding, comparable within an allelic series)"
